# From publication PMC5540273 (PLoS ONE, 2017)
# Values joined by “and” are separate entries in the source; they are usually repeats but may differ in a detail not shown here. Equal entries are not always repeated. Where two headings read alike, the source gives them in different places.
# Legend:
# TAOK2 = settings: concentration: 1 μM, replicates: in singlicate; n = 1
# TAOK3 = settings: concentration: 1 μM, replicates: in singlicate, n = 1
# TBK1 = settings: concentration: 1 μM, replicates: in singlicate, n = 1
# TEC = settings: concentration: 1 μM, replicates: in singlicate, n = 1
# TESK1 = settings: concentration: 1 μM, replicates: in singlicate, n = 1
# TGFBR1 = settings: n = 1
# TGFBR2 = settings: concentration: 1 μM, replicates: in singlicate, n = 1
# TIE1 = settings: concentration: 1 μM, replicates: in singlicate, n = 1
# TIE2 = test system: T1, TIE2; settings: concentration: 1 μM, replicates: in singlicate, n = 1
# T1 construct: gene TEK
# TLK1 = settings: concentration: 1 μM, replicates: in singlicate, n = 1
# TLK2 = settings: concentration: 1 μM, replicates: in singlicate, n = 1
# TNIK = settings: concentration: 1 μM, replicates: in singlicate, n = 1
# TNK1 = settings: concentration: 1 μM, replicates: in singlicate, n = 1
# TNK2 = settings: concentration: 1 μM, replicates: in singlicate, n = 1
# TNNI3K = settings: concentration: 1 μM, replicates: in singlicate, n = 1
# TRKA = test system: T2, TRKA; settings: concentration: 1 μM, replicates: in singlicate, n = 1
# T2 construct: gene NTRK1
# TRKB = settings: concentration: 1 μM, replicates: in singlicate, n = 1
# TRKC = test system: T3, TRKC; settings: concentration: 1 μM, replicates: in singlicate, n = 1
# T3 construct: gene NTRK3
# TRPM6 = settings: concentration: 1 μM, replicates: in singlicate, n = 1
# TSSK1B = settings: concentration: 1 μM, replicates: in singlicate, n = 1
# [1] = concentration: 1 μM, replicates: in singlicate
# 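Also: KINOMEscan kinase panel screen.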
compound,measurement,setting,value
NS(=O)(=O)c1cccc(-c2ccc3ncc(N4CCOCC4)nc3c2)c1 [GSK1535721],%Inh,TAOK2,0%
same,%Inh,TAOK3,4%
same,%Inh,TBK1,17%
same,%Inh,TEC,18%
same,%Inh,TESK1,0%
same,%Inh,TGFBR1; [1],6%
same,%Inh,TGFBR2,0%
same,%Inh,TIE1,0%
same,%Inh,TIE2,0%
same,%Inh,TLK1,9%
same,%Inh,TLK2,8%
same,%Inh,TNIK,34%
same,%Inh,TNK1,0%
same,%Inh,TNK2,2%
same,%Inh,TNNI3K,14%
same,%Inh,TRKA,37%
same,%Inh,TRKB,0%
same,%Inh,TRKC,5%
same,%Inh,TRPM6,0%
same,%Inh,TSSK1B,0%
CC(C)(CN)c1nc(-c2ccc(Cl)c(O)c2)c(-c2ccncc2)[nH]1.O=C(O)C(F)(F)F [SB-477794],%Inh,TAOK2,0%
same,%Inh,TAOK3; 1 µM,6% and 0%
same,%Inh,TBK1; 1 µM,0% and 5%
same,%Inh,TEC; 1 µM,13% and 0%
same,%Inh,TESK1; 1 µM,100% and 56%
same,%Inh,"TGFBR1; concentration: 1 μM, replicates: in singlicate, 1 µM",98.8% and 96.2%
same,%Inh,TGFBR2; 1 µM,99.2% and 99.6%
same,%Inh,TIE1; 1 µM,1% and 0%
same,%Inh,TIE2; 1 µM,3% and 22%
same,%Inh,TLK1; 1 µM,20% and 11%
same,%Inh,TLK2; 1 µM,10% and 4%
same,%Inh,TNIK; 1 µM,89% and 87%
same,%Inh,TNK1; 1 µM,0% and 84%
same,%Inh,TNK2; 1 µM,0% and 5%
same,%Inh,TNNI3K; 1 µM,85% and 77%
same,%Inh,TRKA; 1 µM,0% and 49%
same,%Inh,TRKB; 1 µM,75% and 32%
same,%Inh,TRKC; 1 µM,55% and 46%
same,%Inh,TRPM6; 1 µM,69% and 54%
same,%Inh,TSSK1B; 1 µM,17% and 0%
CSc1ccc(-c2cc3ncnc(SCC(=O)O)c3s2)cc1,%Inh,TAOK2,0%
same,%Inh,TAOK3,0%
same,%Inh,TBK1,0%
same,%Inh,TEC,0%
same,%Inh,TESK1,0%
same,%Inh,TGFBR1; [1],0%
same,%Inh,TGFBR2,12%
same,%Inh,TIE1,0%
same,%Inh,TIE2,0%
same,%Inh,TLK1,2%
same,%Inh,TLK2,0%
same,%Inh,TNIK,3%
same,%Inh,TNK1,57%
same,%Inh,TNK2,14%
same,%Inh,TNNI3K,0%
same,%Inh,TRKA,0%
same,%Inh,TRKB,0%
same,%Inh,TRKC,0%
same,%Inh,TRPM6,0%
same,%Inh,TSSK1B,0%
[2H]C([2H])(c1cccc(C(F)(F)F)c1C)n1ccn2c(=O)nc(N3CCOCC3)cc12 [GSK2336394],%Inh,TAOK2,0%
same,%Inh,TAOK3,0%
same,%Inh,TBK1,10%
same,%Inh,TEC,0%
same,%Inh,TESK1,26%
same,%Inh,TGFBR1; [1],5%
same,%Inh,TGFBR2,32%
same,%Inh,TIE1,11%
same,%Inh,TIE2,0%
same,%Inh,TLK1,0%
same,%Inh,TLK2,0%
same,%Inh,TNIK,0%
same,%Inh,TNK1,4%
same,%Inh,TNK2,7%
same,%Inh,TNNI3K,0%
same,%Inh,TRKA,0%
same,%Inh,TRKB,0%
same,%Inh,TRKC,0%
same,%Inh,TRPM6,53%
same,%Inh,TSSK1B,0%
O=C(Nc1cccc(-c2nn3ncccc3c2-c2ccnc(Nc3cccc(C(F)(F)F)c3)n2)c1)c1c(F)cccc1F [GSK299495],%Inh,TAOK2,41%
same,%Inh,TAOK3,63%
same,%Inh,TBK1,6%
same,%Inh,TEC,96.8%
same,%Inh,TESK1,15%
same,%Inh,TGFBR1; [1],8%
same,%Inh,TGFBR2,1%
same,%Inh,TIE1,10%
same,%Inh,TIE2,0%
same,%Inh,TLK1,0%
same,%Inh,TLK2,0%
same,%Inh,TNIK,14%
same,%Inh,TNK1,90.5%
same,%Inh,TNK2,49%
same,%Inh,TNNI3K,8%
same,%Inh,TRKA,0%
same,%Inh,TRKB,39%
same,%Inh,TRKC,20%
same,%Inh,TRPM6,33%
same,%Inh,TSSK1B,5%
COc1cc2c(cc1OC[C@@H](O)CO)ncc1c3ccc(C#N)cc3[nH]c21,%Inh,TAOK2,0%
same,%Inh,TAOK3,0%
same,%Inh,TBK1,68%
same,%Inh,TEC,0%
same,%Inh,TESK1,0%
same,%Inh,TGFBR1; [1],23%
same,%Inh,TGFBR2,0%
same,%Inh,TIE1,0%
same,%Inh,TIE2,0%
same,%Inh,TLK1,11%
same,%Inh,TLK2,0%
same,%Inh,TNIK,64%
same,%Inh,TNK1,36%
same,%Inh,TNK2,0%
same,%Inh,TNNI3K,0%
same,%Inh,TRKA,98.8%
same,%Inh,TRKB,90%
same,%Inh,TRKC,66%
same,%Inh,TRPM6,0%
same,%Inh,TSSK1B,3%
CN1c2ccc(CNc3ccc(F)cc3)cc2-c2c(cnn2C)S1(=O)=O,%Inh,TAOK2,23%
same,%Inh,TAOK3,0%
same,%Inh,TBK1,0%
same,%Inh,TEC,0%
same,%Inh,TESK1,0%
same,%Inh,TGFBR1; [1],0%
same,%Inh,TGFBR2,0%
same,%Inh,TIE1,0%
same,%Inh,TIE2,0%
same,%Inh,TLK1,16%
same,%Inh,TLK2,0%
same,%Inh,TNIK,9%
same,%Inh,TNK1,12%
same,%Inh,TNK2,0%
same,%Inh,TNNI3K,0%
same,%Inh,TRKA,0%
same,%Inh,TRKB,0%
same,%Inh,TRKC,0%
same,%Inh,TRPM6,0%
same,%Inh,TSSK1B,0%
Cc1ccc(C(=O)NCC(N)=O)cc1-n1c(C)cc(OCc2ccc(F)cc2F)c(Br)c1=O,%Inh,TAOK2,7%
same,%Inh,TAOK3,0%
same,%Inh,TBK1,36%
same,%Inh,TEC,13%
same,%Inh,TESK1,31%
same,%Inh,TGFBR1; [1],36%
same,%Inh,TGFBR2,26%
same,%Inh,TIE1,0%
same,%Inh,TIE2,0%
same,%Inh,TLK1,0%
same,%Inh,TLK2,0%
same,%Inh,TNIK,0%
same,%Inh,TNK1,0%
same,%Inh,TNK2,15%
same,%Inh,TNNI3K,14%
same,%Inh,TRKA,0%
same,%Inh,TRKB,0%
same,%Inh,TRKC,0%
same,%Inh,TRPM6,0%
same,%Inh,TSSK1B,26%
c1ccc(-c2n[nH]cc2-c2ccnc3ccccc23)nc1 [GW271431],%Inh,TAOK2,0%
same,%Inh,TAOK3,0%
same,%Inh,TBK1,12%
same,%Inh,TEC,0%
same,%Inh,TESK1,20%
same,%Inh,TGFBR1; 1 µM,90.1%
same,%Inh,TGFBR2,72%
same,%Inh,TIE1,3%
same,%Inh,TIE2,0%
same,%Inh,TLK1,2%
same,%Inh,TLK2,0%
same,%Inh,TNIK,32%
same,%Inh,TNK1,10%
same,%Inh,TNK2,19%
same,%Inh,TNNI3K,12%
same,%Inh,TRKA,35%
same,%Inh,TRKB,0%
same,%Inh,TRKC,0%
same,%Inh,TRPM6,29%
same,%Inh,TSSK1B,11%
CC(=O)Nc1ccc(COc2ccc(Nc3ccnc4cc(-c5ccccn5)ccc34)cc2)cc1.Cl [GW440148],%Inh,TAOK2,0%
same,%Inh,TAOK3,0%
same,%Inh,TBK1,21%
same,%Inh,TEC,0%
same,%Inh,TESK1,9%
same,%Inh,TGFBR1; [1],8%
same,%Inh,TGFBR2,28%
same,%Inh,TIE1,26%
same,%Inh,TIE2,6%
same,%Inh,TLK1,38%
same,%Inh,TLK2,25%
same,%Inh,TNIK,0%
same,%Inh,TNK1,6%
same,%Inh,TNK2,37%
same,%Inh,TNNI3K,2%
same,%Inh,TRKA,14%
same,%Inh,TRKB,11%
same,%Inh,TRKC,25%
same,%Inh,TRPM6,42%
same,%Inh,TSSK1B,1%
